# From PubChem
# In the library only some 18% were active in any assay of this set; here they are far more common.
# Gal4-VP16 FLuc: counter-screen for ROR gamma inhibitors: Gal4-VP16 reporter. Potency, µM (highest dose often 53.6 µM), for inactives: top-dose activity, negative = inhibition, most hits filed as inhibitors. Drosophila S2 Gal4-VP16 UAS-luciferase, luminescence, 20 h. hit rate 3.5% among 310,000;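 also: Gal4-VP16 expression switched on by copper sulfate through the metallothionein promoter; potency is read from the fitted curve at half-maximal effect; nearly all actives have a fitted effect of over 50% in size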
# LDHA inh: LDHA (human) enzyme inhibition. P00338. purified LDHA, NADH/diaphorase-resazurin fluorescence; stronger effect = lower value. activity change, % (values are at about 110 or 230 µM). hit rate 0.15% among 480,000. AID 1347041; in the data active = activity change below about -30%; inconclusive = mostly about -25% to -30%;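 also: plate controls were DMSO wells for no effect and wells without enzyme for full effect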
#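 Human LDH5 at 2 nM final in Tris HCl pH 7.4 with 0.06 mM NADH and 0.2 mM pyruvate, reacted 5 minutes at room temperature. Remaining NADH coupled via diaphorase/resazurin; resorufin fluorescence read at 0 and 20 minutes, normalized to enzyme-free and DMSO wells.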
# DT40 TDP1 CPT: growth inhibition of DT40 Tdp1-/-;hTDP1 cells with camptothecin (screen for TDP1 inhibitors); chicken DT40 Tdp1-/-;hTDP1 cells + 20 nM CPT, ATP luminescence, 48 h; hit rate 12% among 420,000; AID 686979; Potency, µM (highest dose often 46.2 µM), for inactives: at the highest dose activity change, negative = growth inhibition, hits mostly inhibitors; also: potency is read from the fitted curve at half-maximal effect; nearly all actives have a fitted effect of over 55% in size
#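 Chicken DT40 Tdp1-/- cells stably complemented with human TDP1 were seeded at 400 cells/well in medium containing 20 nM camptothecin, exposed to pin-transferred compounds, and grown at 37 °C for at least 48 hr. Viability was read as ATP luminescence.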
# RORgamma inh: inhibitors of mouse ROR gamma transcriptional activity; P51450; Drosophila S2 Gal4-RORgamma UAS-luciferase reporter, 20 h; Potency, µM (series often up to 53.6 µM), inactives show top-dose activity change, negative = inhibition, most hits filed as inhibitors; hit rate 5.4% among 310,000; also: potency is read from the fitted curve at half-maximal effect; nearly all actives have a fitted effect of over 60% in size
# Target sequence (P51450 whole entry, looked up, the tested form may be a part): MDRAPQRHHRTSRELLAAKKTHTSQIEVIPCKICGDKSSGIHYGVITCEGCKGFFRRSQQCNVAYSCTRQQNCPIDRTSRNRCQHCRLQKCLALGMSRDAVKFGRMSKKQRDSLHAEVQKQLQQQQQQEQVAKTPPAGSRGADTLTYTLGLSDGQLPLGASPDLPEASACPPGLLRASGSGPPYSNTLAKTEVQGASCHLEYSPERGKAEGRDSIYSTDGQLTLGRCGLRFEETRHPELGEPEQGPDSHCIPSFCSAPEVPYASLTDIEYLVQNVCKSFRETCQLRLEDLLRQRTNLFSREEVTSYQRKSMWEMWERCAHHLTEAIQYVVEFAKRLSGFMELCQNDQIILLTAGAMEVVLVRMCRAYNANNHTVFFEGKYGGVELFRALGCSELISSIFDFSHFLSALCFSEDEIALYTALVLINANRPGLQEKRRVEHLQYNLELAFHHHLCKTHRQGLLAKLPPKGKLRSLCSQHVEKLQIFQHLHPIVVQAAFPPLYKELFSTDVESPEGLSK
#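 Stable Schneider cell line, Gal4 DNA-binding domain fused to ROR gamma, UAS-luciferase. Cmpd 1 hr RT → CuSO4 700 uM final → 20 hr RT → luciferase reagent 10 min → luminescence.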
# DT40 TDP1 no CPT: qHTS for Inhibitors of human tyrosyl-DNA phosphodiesterase 1 (TDP1): qHTS in cells in absence of CPT. Potency, µM (highest dose often 46.2 µM), without a hit: at the top dose activity change, negative = growth inhibition, usual class: inhibitors. hit rate 15% among 420,000. AID 686978, 2013. DT40 Tdp1-/- hTDP1 cells, no CPT, ATP luminescence, 48 h; also: potency is read from the fitted curve at half-maximal effect; nearly all actives have a fitted effect of over 55% in size
#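 No-CPT arm: Tdp1-/-;hTDP1 DT40 cells (400/well) plus compounds, incubated ≥48 hr at 37 °C. Readout CellTiter-Glo luminescence.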
# IL-1B inflam inh: blocks inflammasome-driven IL-1 beta release; THP-1 LPS/ATP IL-1B secretion, AlphaLISA, 16 h; stronger effect = lower value; activity change, % at 57.5 µM; hit rate 4.7% among 360,000; in the data active = activity change below about -50%; inconclusive = mostly about -30% to -49%
#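 THP-1 cells pretreated 1 hr with compounds (up to 57.5 uM final), then stimulated with LPS (250 ng/mL final) plus ATP (1.25 mM final); secreted IL-1B measured by AlphaLISA after 16 hr, decreased signal indicating inhibition.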
# * = called active by the depositor; ? = inconclusive; . = no result given; [ ] = another dose, or the depositor's remark. Unless noted, calls follow the shape of the dose curve; as a rule, active = well fitted curve in the direction sought with a large enough effect; inconclusive = small, poorly fitted or top-dose-only effect, or another doubt; inactive = no such curve, though single readings can be large; an effect the other way counts as inactive or inconclusive. Unless noted, % is scaled to controls: 0 for no effect and ±100 for the full control effect.
SMILES,Gal4-VP16 FLuc,LDHA inh,DT40 TDP1 CPT,RORgamma inh,DT40 TDP1 no CPT,IL-1B inflam inh
CN(C)CCNC(=S)NC(=O)c1ccccc1,.,-4,.,.,.,.
COc1ccc2c(CNCC(C)c3ccccc3)c(C(=O)O)n(Cc3ccc(F)cc3Cl)c2c1 (stereo not drawn),.,3,-17%,.,-12%,.
CCCc1c(-c2ccc(F)cc2F)ncn1Cc1cccc(-c2ccccc2)c1,.,1,5.2µM*,.,4.1µM*,-9
O=C(Nc1ccc(Br)cc1Cl)C12CC3CC(CC(C3)C1)C2,.,0,.,.,.,.
COc1ccc(CN2CCN(C3CCOCC3)CC2CCO)c(C)c1C (stereo not drawn),2%,-2,-7%,-18%,-3%,7
Cc1c(Nc2c3ccccc3nc3ccccc23)c(=O)n(-c2ccccc2)n1C,-2%,-2,-9%,37%,-15%,6
CC(=O)Nc1nnc(-c2c(-c3ccccc3Cl)noc2C)o1,18µM*,0,15%,5µM*,-12%,.
CCn1cc2nc(SCC(=O)Nc3ccc(F)cc3F)n(Cc3ccccc3)c(=O)c2n1,-21%,-11,23µM*,?,?,-9
Cc1ccccc1CNC(=O)c1scnc1C,.,4,.,.,.,.
CCc1nc2ccc(C(=O)NCc3ccc(OC)cc3)cn2c1N(CC)CCN(C)C,.,-1,2%,.,-14%,-11
Cc1ccc(C(=O)Nc2cccc(C(F)(F)F)c2)cc1NC(=O)c1ccno1,13%,1,?,-10%,12µM*,?
Cc1cccc(NC(=O)CN2C(=O)S/C(=C\C(=O)Nc3ccc(Cl)cc3)C2=O)c1,-1%,-2,-15%,4%,-23%,-6
O=C(Nc1ccc(Cl)cc1Cl)c1cccc(N2C(=O)C=CC2=O)c1,-4%,-8,1µM*,4%,0.58µM*,0
Cc1c(/C=N\NC(=O)c2c[nH]c3ccccc23)cnn1C,-1%,-12,-2%,19%,-12%,7
COCCn1c(SCC(=O)c2ccc3c(c2)OCO3)nc2cc(C(=O)NC(C)C)ccc2c1=O,.,1,.,.,.,.
Cc1ccc(S(=O)(=O)NCCc2nnc3ccc(SCc4cc(C)ccc4C)nn23)cc1,.,-3,.,.,.,.
Cc1ccccc1OCC(=O)Nc1ccc(S(=O)(=O)Nc2ccccn2)cc1,2%,-6,-26%,2%,-24%,0
O=C(NCC(=O)N1CCCC1)c1ccccc1F,?,-3,7%,23%,11%,-8
Cc1ccc(C(=O)NC(c2cccnc2)c2cc(C)ccc2C)cc1 (stereo not drawn),.,5,.,.,.,.
O=C(CCCn1c(=S)[nH]c2ccccc2c1=O)N1CCN(c2cccc(Cl)c2)CC1,-2%,0,16µM*,?,18µM*,21
N#Cc1cc2c(cc1C(=O)c1ccccc1)OCCO2,.,7,.,.,.,.
C/C(=N\Nc1ncc(Cl)cc1Cl)c1ccc(OC(F)F)cc1,?,-2,?,11µM*,?,?
CC1(c2ccccc2)CC(C)(C)N2C(=O)C3(C(C#N)=C(N)Oc4cc(O)ccc43)c3cccc1c32 (stereo not drawn),-11%,-3,?,5%,?,-51*
Cc1ccc(-n2c(C)cc(C(=O)COc3cccnc3[N+](=O)[O-])c2C)cc1,?,2,18µM*,?,10µM*,-3
Cc1ccc(-c2csc(-c3c(N)c(C(=O)c4ccc5c(c4)OCO5)n4ccccc34)n2)cc1,.,-1,?,.,?,.
SMILES,Gal4-VP16 FLuc,LDHA inh,DT40 TDP1 CPT,RORgamma inh,DT40 TDP1 no CPT,IL-1B inflam inh
CC(=O)c1cccc(NC(=O)CSc2ncc(-c3ccc(F)cc3)o2)c1,.,-2,.,.,.,.
N#Cc1nc(COc2cccc(Cl)c2)oc1N1CCCCCC1,.,-1,.,.,.,.
COc1ccc(OCc2n[nH]c(=S)n2-c2ccc(C)cc2)cc1,?,-1,15%,2.2µM*,1%,13
Cc1cc2nc(-c3ccc(SCC(=O)Nc4nccs4)nc3)[nH]c2cc1C,?,-2,16µM*,?,16µM*,-15
CC(C)C[C@H](NC(=O)OCC1c2ccccc2-c2ccccc21)C(=O)O,.,-11,-3%,.,-13%,8
CC(C)(C)NC(=O)c1ccc(COc2cccc3c2OC(C)(C)C3)cc1,.,3,.,.,.,.
COC(=O)[C@]12CCCCC=C1N(Cc1cccc3ccccc13)C(=O)[C@H](CC(=O)N1CCN(C(=O)C3CC3)CC1)C2,.,0,?,.,21µM*,6
COc1ccc(-c2nc3ccc(NC(C)=O)cc3c(=O)n2Cc2ccccc2)cc1COc1ccc(NC(C)=O)cc1,.,23,?,.,11µM*,.
COc1cccc(C(=O)N2CCCC(c3nc(SCCN4CCOCC4)ncc3C)C2)c1 (stereo not drawn),.,.,?,.,16µM*,.
COc1ccc(CCN2C(=O)CC(NCCc3ccc(S(N)(=O)=O)cc3)C2=O)cc1OC (stereo not drawn),-1%,-5,-19%,-1%,?,33
CC1(C(=O)NCc2ccccc2)Cn2c(ccc2-c2ccco2)C(=O)N1Cc1ccccc1F (stereo not drawn),.,1,.,.,.,.
CCc1noc(C(C)N2CCC(c3nc4ccccc4o3)CC2)n1 (stereo not drawn),.,12,.,.,.,.
Cn1nc(C(=O)OCc2nc(-c3ccc4c(c3)OCO4)no2)c2ccccc21,.,6,.,.,.,.
CCOc1ccc(Nc2c(S(=O)(=O)c3ccccc3)cnc3ccc(CC)cc23)cc1,.,3,?,.,?,.
CCOC(=O)C1=C[C@@H](C(C)C)N(S(=O)(=O)c2ccc(C)cc2)[C@H]1c1ccc(C(C)C)cc1,.,-1,?,.,18µM*,4
O=C(NCC1CCCO1)C1CC(c2ccc(Cl)c(Cl)c2)=NO1 (stereo not drawn),26%,1,18µM*,37%,?,10
Nn1c(SCC(=O)Nc2nc3ccccc3s2)nncc1=O,-2%,-6,-7%,32µM*,-2%,11
Cn1c(=O)c(-c2ccc(Cl)cc2)nc2cnc(N3CCNCC3)nc21,-11%,.,10µM*,2%,16µM*,.
Cc1c(C#N)c(NC(=O)CN2CCNC(=O)C2)n(Cc2ccco2)c1C,.,11,.,.,.,.
CNc1oc(-c2ccccc2Cl)nc1P(=O)(c1ccccc1)c1ccccc1,?,-4,?,7%,15µM*,-79*
Cc1ccc(-c2nn3c(C)nnc3c3ccccc23)cc1S(=O)(=O)NCc1ccco1,-18%,-4,15µM*,25%,?,?
Cc1ccc(C2C(=O)N(C3CCCCCC3)CC(=O)N2CCC2=CCCCC2)cc1 (stereo not drawn),.,-4,?,.,21µM*,.
O=[N+]([O-])c1ccc(F)c(CN2CCN(c3ncc(Cc4ccccc4)cn3)CC2)c1,.,1,?,.,21µM*,32
Cc1ccc(C(C)NC(=O)Cn2cnc(C#N)n2)cc1C (stereo not drawn),.,-4,.,.,.,.
COc1cccc(C(=O)NC2CCN(C(=O)N3c4ccccc4Sc4ccccc43)CC2)c1,?,-2,?,?,?,-57*
O=C(CN1C(=O)c2ccccc2C1=O)NC1CCS(=O)(=O)C1 (stereo not drawn),.,-17,-6%,.,0%,-12
